Test results from the supplement of paper PMC3334620.
Whole data set: some 33,000 sequences, median “E-score (-0.5 to 0.5)” near -0.04, cut for the highest 2% near 0.36. The full list was thinned out, with the highest values kept by preference.

Target: T1, Hmlalpha2 (UniProt P0CY09)
T1 sequence: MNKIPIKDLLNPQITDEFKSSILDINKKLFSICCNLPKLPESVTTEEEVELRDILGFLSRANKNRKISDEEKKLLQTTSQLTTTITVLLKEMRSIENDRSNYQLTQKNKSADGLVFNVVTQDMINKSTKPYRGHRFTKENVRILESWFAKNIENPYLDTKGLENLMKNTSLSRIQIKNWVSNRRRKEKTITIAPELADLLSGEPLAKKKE
Assay: PBM E-score (8-mer binding enrichment) (E-score (-0.5 to 0.5)); higher = stronger / more preferred TF binding
Conditions: protein concentration: 200 nM; construct: GST-full length
Description: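 Universal 'all 10-mer' protein binding microarrays (Agilent AMADID 015681) probed with GST-tagged S. cerevisiae TFs (full-length or DBD) made by in vitro transcription/translation (PURExpress), about 100-200 nM. Bound TF was detected with fluorescent anti-GST. Each ungapped 8-mer (which stands for itself and its reverse complement) is scored by the PBM enrichment score (E-score), a modified Wilcoxon-Mann-Whitney statistic from -0.5 to +0.5, computed with the Universal PBM Analysis Suite. Scale: above 0.35 generally sequence-specific binding.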

Row | Sequence | PBM E-score
1 | AACACATG | 0.363
2 | TAACACTA | 0.316
3 | CCCTTGGC | -0.35
4 | TATTACAA | 0.416
5 | ACTAACAA | 0.253
6 | GGATGTTA | 0.299
7 | GAAGATAA | 0.242
8 | ACACGTGT | 0.432
9 | CCTAGGCG | -0.303
10 | GGCATGGA | -0.113
11 | CACACCAG | -0.011
12 | CCCTCAGA | -0.285
13 | AACATTGC | 0.191
14 | ACGGCCAC | -0.128
15 | CGAATACA | 0.39
16 | TCACACCA | -0.0124
17 | CATGTCAC | 0.245
18 | CGTGTTAA | 0.481
19 | CCAGTAGG | -0.239
20 | ATCGACCG | -0.223
21 | TCTGTTAA | 0.331
22 | TAATTTCA | 0.182
23 | ACATGGTG | 0.414
24 | CCTACATA | 0.13
25 | TGTTGTAA | 0.401

Row | Sequence | PBM E-score
26 | GGTACATA | 0.141
27 | TCGACTCA | 0.0619
28 | GAATACCC | -0.19
29 | TGCCACCA | -0.261
30 | ACAAAGGG | -0.0246
31 | CTTATGCA | 0.135
32 | CTACGTTA | 0.316
33 | CATGTAAG | 0.47
34 | CGTCCCCA | -0.224
35 | CTGCGTAA | 0.417
36 | ACACGATG | 0.388
37 | CATTAACC | 0.128
38 | GTACACAC | 0.357
39 | ATTACAAC | 0.4
40 | ACATGTCC | 0.351
41 | AAATCTCA | -0.0212
42 | ACATGCAA | 0.398
43 | ATACTATG | 0.0473
44 | CAATGTAC | 0.217
45 | ACCAGGAC | 0.0306
46 | GCCAATCC | -0.151
47 | CCAACCTC | -0.128
48 | TGCTAACA | 0.245
49 | GATAACAC | 0.39
50 | GCAGCTCA | -0.181

Row | Sequence | PBM E-score
51 | ACGATGTA | 0.376
52 | AATACACA | 0.467
53 | ACTCTACC | -0.0519
54 | GTTACGCA | 0.277
55 | ACGTACAG | 0.0878
56 | ATGAGAAA | 0.0401
57 | AGCCTCCT | -0.16
58 | ACACACGG | 0.277
59 | GAACACAA | 0.319
60 | GCTAACAA | 0.164
61 | CTCAGAAG | -0.215
62 | ACATGGAT | 0.388
63 | GAAGCGGC | -0.131
64 | TTTCGAAA | 0.0465
65 | AGTGCAAT | 0.00712
66 | GCTATCAA | -0.0322
67 | ACTACACG | 0.454
68 | ACATGTTG | 0.45
69 | AACCTAGA | -0.109
70 | ACGACATA | 0.134
71 | CTTGTATC | 0.264
72 | CGGGGAGA | -0.256
73 | ACAATTAT | 0.214
74 | AACAGGTG | 0.184
75 | AAACATGT | 0.445

Row | Sequence | PBM E-score
76 | TGACCAAA | -0.0837
77 | GATGTGGA | -0.0421
78 | ACATGCTG | 0.377
79 | ATATGTAC | 0.337
80 | GTATATAA | 0.29
81 | TGCAGCAA | -0.0391
82 | TCGTTAAA | 0.126
83 | GTTATGAA | 0.186
84 | TCACCTGA | -0.136
85 | ACATGGCG | 0.324
86 | CGATTTTA | 0.081
87 | CACATGGC | 0.0319
88 | ATCATGAA | -0.0623
89 | AGTAGTGC | -0.153
90 | CTAGACGA | -0.137
91 | ACACAACA | 0.381
92 | AGGTGTTA | 0.256
93 | TCACATCA | 0.00787
94 | CACAGGTC | -0.101
95 | GACACATA | 0.26
96 | CCTTAAAC | -0.15
97 | AGACTAAA | -0.0357
98 | CACGCGGA | 0.109
99 | AAATTCCT | -0.135
100 | AGTGTAAC | 0.198

Row | Sequence | PBM E-score
101 | AACATAGA | 0.284
102 | ATACGGTC | -0.0524
103 | CTTTACCA | 0.0599
104 | ACCCTTAA | -0.0263
105 | ACTATGTC | 0.165
106 | ACAATACA | 0.326
107 | ACACGAGG | 0.292
108 | CGTCCTAA | -0.108
109 | ATTAGCGC | 0.0131
110 | GCGCGTAA | 0.416
111 | CCCCGCAC | -0.201
112 | CCCGTGTA | 0.451
113 | ACAGTAGC | -0.0946
114 | ACTACACT | 0.253
115 | TTATGCAA | 0.11
116 | ACTGCTCA | 0.0532
117 | TGAAGCAA | 0.0475
118 | AAACACGC | 0.426
119 | ATATAACA | 0.384
120 | AGAACATA | 0.248
121 | GACACAAC | 0.264
122 | CTTGGCAA | -0.143
123 | TAAATACA | 0.434
124 | TACGTATA | 0.327
125 | CAACACAA | 0.35

Row | Sequence | PBM E-score
126 | CGTTACAC | 0.385
127 | GCACGGAC | -0.0335
128 | AATTACCC | -0.0352
129 | ACGATTTA | 0.244
130 | CGTTGTAC | 0.278
131 | CGGGCATC | -0.287
132 | CAACACCA | 0.207
133 | AGTACATG | 0.415
134 | GGCAGTTA | 0.0486
135 | ATGGGAAT | 0.0681
136 | ATCACACA | 0.228
137 | ACACAGCA | 0.358
138 | ACCCTAAT | -0.101
139 | ACCATTGA | 0.0496
140 | GCCTGTTA | 0.139
141 | ACACGTAT | 0.369
142 | ATGGTATA | 0.178
143 | CTACACGA | 0.451
144 | ACATATTA | 0.389
145 | ATTGGTAG | 0.0446
146 | GCTTGTTA | 0.286
147 | ATCTTTCA | 0.0227
148 | CTTTTCAC | 0.0898
149 | AAATTTAT | 0.201
150 | AATGTTGA | 0.256

Row | Sequence | PBM E-score
151 | GCGTAGAA | 0.313
152 | AGTCTATC | -0.0461
153 | CCACGGTC | -0.326
154 | AAGGTAAC | 0.0918
155 | GTACACAA | 0.373
156 | ATCAAGTG | -0.0416
157 | ACGTAAGC | 0.0597
158 | CGTGTTCC | 0.2
159 | AATCTACA | 0.438
160 | CGTTGTAG | 0.242
161 | ATCATGGG | -0.0934
162 | AAGTATTG | 0.0978
163 | CCCAGAAA | -0.0348
164 | GTGTTGCA | 0.187
165 | AACAACAC | 0.375
166 | TTCTGAAA | 0.0341
167 | GGCATGCA | 0.128
168 | TAAACTTA | 0.228
169 | CAACTGCG | -0.126
170 | AACTAGGG | -0.094
171 | AACTGCAC | 0.0702
172 | CATTTACA | 0.442
173 | AACACGTG | 0.348
